# How the values were obtained:
# Test in all cases: DAPPL (digital affinity profiling via proximity ligation, sequencing); 10 mM Tris-HCl pH 7.5, 50 mM NaCl, 1 mM DTT, 4% glycerol, room temperature, 30 min; GST-TFs on glutathione beads, 16-mer random dsDNA library, 0.1% formaldehyde crosslink after washing; high values mean tight binding
# [1] = target: T1, FLI1 (Homo sapiens, UniProt Q01543 1-452); details: protein: recombinant; tags: N-terminal GST; dsDNA, one strand shown
# T1 sequence: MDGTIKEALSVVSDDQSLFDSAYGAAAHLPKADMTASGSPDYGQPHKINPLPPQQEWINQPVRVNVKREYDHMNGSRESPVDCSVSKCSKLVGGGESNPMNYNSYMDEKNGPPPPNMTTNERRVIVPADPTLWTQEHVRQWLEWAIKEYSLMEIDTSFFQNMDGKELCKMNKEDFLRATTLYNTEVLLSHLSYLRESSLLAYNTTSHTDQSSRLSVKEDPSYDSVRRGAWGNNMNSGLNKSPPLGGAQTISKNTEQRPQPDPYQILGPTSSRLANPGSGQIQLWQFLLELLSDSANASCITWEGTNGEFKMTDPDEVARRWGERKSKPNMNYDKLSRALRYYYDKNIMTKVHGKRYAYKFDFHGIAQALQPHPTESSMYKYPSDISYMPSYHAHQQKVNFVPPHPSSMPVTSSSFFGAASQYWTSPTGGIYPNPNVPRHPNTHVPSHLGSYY
# In short: (§1)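 The binding signal reported is, for every hexamer, its read frequency for a factor over its read frequency for the tag-only sample. Reads came from pools of yeast-expressed, GST-fused human transcription factors on glutathione beads, barcoded with DNA and mixed with that sample, which were incubated with 200 nmole of a random double-stranded 16-mer DNA library in Tris/NaCl/DTT/glycerol buffer at room temperature for 30 min. After washing, the pools were crosslinked with 0.1% formaldehyde, proximity-ligated with BsaI/T4 ligase for 1 h at 37 °C, PCR-amplified and sequenced on an Illumina NextSeq500.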
# [2] = target: T2, ELK1 (Homo sapiens, UniProt P19419 1-428); details: protein: recombinant; tags: N-terminal GST; dsDNA, one strand shown
# T2 sequence: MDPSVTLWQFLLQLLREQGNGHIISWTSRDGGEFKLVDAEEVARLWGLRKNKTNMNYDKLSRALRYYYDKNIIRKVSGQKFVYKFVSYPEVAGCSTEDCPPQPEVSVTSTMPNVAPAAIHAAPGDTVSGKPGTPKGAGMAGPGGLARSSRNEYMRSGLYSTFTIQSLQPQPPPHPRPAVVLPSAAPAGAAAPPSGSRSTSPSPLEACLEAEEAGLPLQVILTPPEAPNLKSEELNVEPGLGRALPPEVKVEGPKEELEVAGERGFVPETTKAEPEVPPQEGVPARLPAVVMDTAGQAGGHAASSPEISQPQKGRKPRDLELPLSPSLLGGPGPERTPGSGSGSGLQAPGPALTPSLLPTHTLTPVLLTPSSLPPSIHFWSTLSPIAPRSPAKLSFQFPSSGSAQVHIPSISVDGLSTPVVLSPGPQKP
# In short: as §1
# [3] = target: T3, GABPA (Homo sapiens, UniProt Q06546 1-454); details: protein: recombinant; tags: N-terminal GST; dsDNA, one strand shown
# T3 sequence: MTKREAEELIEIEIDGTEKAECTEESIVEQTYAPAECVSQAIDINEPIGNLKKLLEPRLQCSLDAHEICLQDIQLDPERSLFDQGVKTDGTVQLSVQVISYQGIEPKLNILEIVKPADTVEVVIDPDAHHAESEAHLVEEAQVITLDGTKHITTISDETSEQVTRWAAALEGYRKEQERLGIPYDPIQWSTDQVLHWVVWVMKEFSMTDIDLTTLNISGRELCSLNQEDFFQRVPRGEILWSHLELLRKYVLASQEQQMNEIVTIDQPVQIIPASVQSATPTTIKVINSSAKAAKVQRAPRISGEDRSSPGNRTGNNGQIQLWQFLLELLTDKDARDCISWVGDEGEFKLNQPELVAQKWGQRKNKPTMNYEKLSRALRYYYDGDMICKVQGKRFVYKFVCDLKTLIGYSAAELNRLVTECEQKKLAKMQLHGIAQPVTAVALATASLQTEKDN
# In short: as §1
# [4] = target: T4, ERG (Homo sapiens, UniProt P11308 1-479); details: protein: recombinant; tags: N-terminal GST; dsDNA, one strand shown
# T4 sequence: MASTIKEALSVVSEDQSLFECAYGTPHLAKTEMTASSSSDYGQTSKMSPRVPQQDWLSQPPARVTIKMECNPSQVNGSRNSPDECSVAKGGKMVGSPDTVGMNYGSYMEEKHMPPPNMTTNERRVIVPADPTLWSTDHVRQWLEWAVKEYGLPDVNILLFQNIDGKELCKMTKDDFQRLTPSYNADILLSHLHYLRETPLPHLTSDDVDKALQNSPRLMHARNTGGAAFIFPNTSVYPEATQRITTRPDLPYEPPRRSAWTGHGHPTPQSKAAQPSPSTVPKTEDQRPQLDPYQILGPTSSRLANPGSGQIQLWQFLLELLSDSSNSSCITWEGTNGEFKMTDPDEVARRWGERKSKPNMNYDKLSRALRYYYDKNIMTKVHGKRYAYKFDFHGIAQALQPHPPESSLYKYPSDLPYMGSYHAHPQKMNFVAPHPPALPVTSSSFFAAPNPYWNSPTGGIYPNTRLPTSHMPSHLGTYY
# In short: as §1
# [5] = target: ELF1 (Homo sapiens, UniProt P32519 1-619); details: protein: recombinant; tags: N-terminal GST; dsDNA, one strand shown
# Chain of ELF1 (P32519 whole entry): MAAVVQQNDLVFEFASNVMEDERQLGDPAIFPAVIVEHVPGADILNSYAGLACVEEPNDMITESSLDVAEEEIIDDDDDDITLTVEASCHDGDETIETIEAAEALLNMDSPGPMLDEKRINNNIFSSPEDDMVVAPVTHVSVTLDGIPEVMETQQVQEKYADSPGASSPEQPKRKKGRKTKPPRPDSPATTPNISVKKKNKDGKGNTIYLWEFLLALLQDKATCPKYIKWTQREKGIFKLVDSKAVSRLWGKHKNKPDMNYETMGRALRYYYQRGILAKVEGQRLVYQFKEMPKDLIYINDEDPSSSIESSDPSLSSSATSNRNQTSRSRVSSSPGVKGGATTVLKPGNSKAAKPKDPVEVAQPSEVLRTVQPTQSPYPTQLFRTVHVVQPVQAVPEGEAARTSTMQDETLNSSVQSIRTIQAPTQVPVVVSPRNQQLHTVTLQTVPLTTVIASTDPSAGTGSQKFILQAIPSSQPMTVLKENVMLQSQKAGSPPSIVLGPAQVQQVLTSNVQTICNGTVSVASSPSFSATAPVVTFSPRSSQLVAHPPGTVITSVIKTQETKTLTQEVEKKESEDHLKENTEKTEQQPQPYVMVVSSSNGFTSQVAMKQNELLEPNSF
# In short: as §1
# [6] = target: T5, EHF (Homo sapiens, UniProt Q9NZC4 1-300); details: protein: recombinant; tags: N-terminal GST; dsDNA, one strand shown
# T5 sequence: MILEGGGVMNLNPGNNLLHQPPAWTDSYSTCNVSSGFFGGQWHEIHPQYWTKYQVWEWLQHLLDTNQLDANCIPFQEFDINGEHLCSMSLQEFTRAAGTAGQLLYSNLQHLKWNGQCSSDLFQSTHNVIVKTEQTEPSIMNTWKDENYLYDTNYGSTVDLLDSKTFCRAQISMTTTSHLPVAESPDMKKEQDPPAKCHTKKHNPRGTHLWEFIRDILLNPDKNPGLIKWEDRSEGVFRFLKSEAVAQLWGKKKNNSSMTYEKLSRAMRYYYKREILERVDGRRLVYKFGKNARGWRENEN
# In short: as §1
# [7] = target: SPI1 (Homo sapiens, UniProt P17947 1-270); details: protein: recombinant; tags: N-terminal GST; dsDNA, one strand shown
# In short: as §1
# [8] = target: SPIB (Homo sapiens, UniProt Q01892 1-262); details: protein: recombinant; tags: N-terminal GST; dsDNA, one strand shown
# Chain of SPIB (Q01892 whole entry): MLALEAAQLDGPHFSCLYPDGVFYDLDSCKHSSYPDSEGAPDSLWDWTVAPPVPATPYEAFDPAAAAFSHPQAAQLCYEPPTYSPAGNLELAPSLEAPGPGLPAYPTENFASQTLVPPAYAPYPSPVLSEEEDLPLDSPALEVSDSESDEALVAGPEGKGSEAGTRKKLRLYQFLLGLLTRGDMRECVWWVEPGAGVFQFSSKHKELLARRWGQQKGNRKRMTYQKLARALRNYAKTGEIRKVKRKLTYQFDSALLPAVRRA
# In short: as §1
# [9] = target: T6, ELK3 (Homo sapiens, UniProt P41970 1-407); details: protein: recombinant; tags: N-terminal GST; dsDNA, one strand shown
# T6 sequence: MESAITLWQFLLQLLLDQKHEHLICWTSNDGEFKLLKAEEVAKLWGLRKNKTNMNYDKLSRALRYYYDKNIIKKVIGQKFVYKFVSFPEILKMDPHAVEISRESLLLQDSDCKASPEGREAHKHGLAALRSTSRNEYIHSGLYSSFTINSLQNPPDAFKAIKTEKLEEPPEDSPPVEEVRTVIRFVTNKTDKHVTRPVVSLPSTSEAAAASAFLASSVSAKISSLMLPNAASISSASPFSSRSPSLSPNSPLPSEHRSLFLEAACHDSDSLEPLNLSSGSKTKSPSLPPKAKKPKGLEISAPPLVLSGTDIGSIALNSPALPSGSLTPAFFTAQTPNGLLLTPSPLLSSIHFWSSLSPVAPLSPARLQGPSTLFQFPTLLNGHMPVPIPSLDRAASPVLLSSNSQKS
# In short: as §1
# [10] = target: T7, FEV (Homo sapiens, UniProt Q99581 1-238); details: protein: recombinant; tags: N-terminal GST; dsDNA, one strand shown
# T7 sequence: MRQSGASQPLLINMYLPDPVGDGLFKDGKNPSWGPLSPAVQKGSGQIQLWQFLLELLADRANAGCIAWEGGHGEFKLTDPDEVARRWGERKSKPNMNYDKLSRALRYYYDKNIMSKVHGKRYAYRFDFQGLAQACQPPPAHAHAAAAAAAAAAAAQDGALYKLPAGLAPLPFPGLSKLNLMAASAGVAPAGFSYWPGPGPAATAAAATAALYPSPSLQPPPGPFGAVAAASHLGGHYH
# In short: as §1
# [11] = target: ETV5 (Homo sapiens, UniProt P41161 1-510); details: protein: recombinant; tags: N-terminal GST; dsDNA, one strand shown
# Chain of ETV5 (P41161 whole entry): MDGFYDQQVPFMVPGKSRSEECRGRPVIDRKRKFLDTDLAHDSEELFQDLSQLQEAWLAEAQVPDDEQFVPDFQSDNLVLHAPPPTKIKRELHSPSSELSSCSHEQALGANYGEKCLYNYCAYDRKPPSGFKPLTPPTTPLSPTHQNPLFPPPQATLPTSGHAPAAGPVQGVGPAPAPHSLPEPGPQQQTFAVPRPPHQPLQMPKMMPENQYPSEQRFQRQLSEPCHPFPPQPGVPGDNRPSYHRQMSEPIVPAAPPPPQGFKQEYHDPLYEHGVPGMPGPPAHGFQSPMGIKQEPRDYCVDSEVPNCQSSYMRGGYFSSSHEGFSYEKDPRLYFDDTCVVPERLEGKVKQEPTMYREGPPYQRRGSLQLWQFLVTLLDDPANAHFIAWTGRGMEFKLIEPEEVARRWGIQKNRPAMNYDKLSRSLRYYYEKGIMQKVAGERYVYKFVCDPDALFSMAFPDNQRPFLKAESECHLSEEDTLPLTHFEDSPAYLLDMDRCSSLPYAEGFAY
# In short: as §1
# [12] = target: HSF1 (Homo sapiens, UniProt Q00613 1-529); details: protein: recombinant; tags: N-terminal GST; chain copies: 3; dsDNA, one strand shown
# Chain of HSF1 (Q00613 whole entry): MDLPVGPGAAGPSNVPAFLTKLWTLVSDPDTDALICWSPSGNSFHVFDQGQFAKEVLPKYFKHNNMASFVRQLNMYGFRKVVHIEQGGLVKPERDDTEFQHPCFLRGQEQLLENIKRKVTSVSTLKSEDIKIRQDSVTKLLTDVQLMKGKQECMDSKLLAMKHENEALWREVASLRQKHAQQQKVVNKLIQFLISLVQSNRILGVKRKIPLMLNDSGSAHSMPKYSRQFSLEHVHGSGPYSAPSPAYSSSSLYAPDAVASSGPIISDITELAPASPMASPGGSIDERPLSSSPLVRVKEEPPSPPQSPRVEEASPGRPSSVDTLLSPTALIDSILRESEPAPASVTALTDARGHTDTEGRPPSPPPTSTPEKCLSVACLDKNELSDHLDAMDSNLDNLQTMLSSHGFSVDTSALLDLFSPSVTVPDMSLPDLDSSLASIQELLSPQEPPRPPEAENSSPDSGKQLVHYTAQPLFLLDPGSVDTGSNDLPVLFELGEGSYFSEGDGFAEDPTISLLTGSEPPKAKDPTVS
# In short: as §1
# [13] = target: T8, SPIC (Homo sapiens, UniProt Q8N5J4 1-248); details: protein: recombinant; tags: N-terminal GST; dsDNA, one strand shown
# T8 sequence: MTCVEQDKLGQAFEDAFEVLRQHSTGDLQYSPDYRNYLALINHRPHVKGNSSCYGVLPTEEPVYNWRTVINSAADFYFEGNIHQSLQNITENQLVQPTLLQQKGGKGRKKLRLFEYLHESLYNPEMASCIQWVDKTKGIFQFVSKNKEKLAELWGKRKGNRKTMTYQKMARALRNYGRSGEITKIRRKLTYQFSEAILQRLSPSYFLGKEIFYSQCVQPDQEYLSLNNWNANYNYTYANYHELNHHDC
# In short: as §1
# [14] = target: ELF4 (Homo sapiens, UniProt Q99607 1-663); details: protein: recombinant; tags: N-terminal GST; dsDNA, one strand shown
# Chain of ELF4 (Q99607 whole entry): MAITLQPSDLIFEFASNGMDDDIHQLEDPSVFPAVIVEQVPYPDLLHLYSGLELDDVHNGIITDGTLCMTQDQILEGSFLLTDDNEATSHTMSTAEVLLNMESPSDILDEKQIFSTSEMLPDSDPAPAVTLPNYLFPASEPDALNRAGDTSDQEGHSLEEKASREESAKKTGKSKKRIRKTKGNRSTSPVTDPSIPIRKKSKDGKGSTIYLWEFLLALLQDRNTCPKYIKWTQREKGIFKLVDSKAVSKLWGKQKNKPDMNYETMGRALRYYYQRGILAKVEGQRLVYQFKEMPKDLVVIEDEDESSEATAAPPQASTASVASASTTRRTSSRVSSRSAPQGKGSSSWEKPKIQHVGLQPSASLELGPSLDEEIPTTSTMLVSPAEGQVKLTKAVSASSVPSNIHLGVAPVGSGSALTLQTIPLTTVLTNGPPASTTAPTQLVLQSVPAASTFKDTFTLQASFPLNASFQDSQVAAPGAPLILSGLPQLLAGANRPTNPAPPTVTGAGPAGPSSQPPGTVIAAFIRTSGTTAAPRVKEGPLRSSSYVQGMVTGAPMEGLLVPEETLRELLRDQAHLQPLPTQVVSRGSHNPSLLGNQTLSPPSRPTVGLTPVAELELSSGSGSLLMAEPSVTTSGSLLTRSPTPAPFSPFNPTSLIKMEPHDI
# In short: as §1
# [15] = target: T9, ELK4 (Homo sapiens, UniProt P28324-2 1-405); details: protein: recombinant; tags: N-terminal GST; dsDNA, one strand shown
# T9 sequence: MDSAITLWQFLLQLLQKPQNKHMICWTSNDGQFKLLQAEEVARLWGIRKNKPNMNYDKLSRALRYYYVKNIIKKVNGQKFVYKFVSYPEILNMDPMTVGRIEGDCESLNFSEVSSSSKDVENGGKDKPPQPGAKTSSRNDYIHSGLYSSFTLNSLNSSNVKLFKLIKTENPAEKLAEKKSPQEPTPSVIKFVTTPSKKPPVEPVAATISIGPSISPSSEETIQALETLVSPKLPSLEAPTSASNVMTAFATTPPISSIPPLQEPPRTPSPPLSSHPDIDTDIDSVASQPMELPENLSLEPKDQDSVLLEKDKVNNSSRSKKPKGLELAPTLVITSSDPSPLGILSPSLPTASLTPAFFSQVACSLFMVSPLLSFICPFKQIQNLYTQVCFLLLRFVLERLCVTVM
# In short: as §1
# [16] = target: T10, ETV2 (Homo sapiens, UniProt O00321 1-342); details: protein: recombinant; tags: N-terminal GST; dsDNA, one strand shown
# T10 sequence: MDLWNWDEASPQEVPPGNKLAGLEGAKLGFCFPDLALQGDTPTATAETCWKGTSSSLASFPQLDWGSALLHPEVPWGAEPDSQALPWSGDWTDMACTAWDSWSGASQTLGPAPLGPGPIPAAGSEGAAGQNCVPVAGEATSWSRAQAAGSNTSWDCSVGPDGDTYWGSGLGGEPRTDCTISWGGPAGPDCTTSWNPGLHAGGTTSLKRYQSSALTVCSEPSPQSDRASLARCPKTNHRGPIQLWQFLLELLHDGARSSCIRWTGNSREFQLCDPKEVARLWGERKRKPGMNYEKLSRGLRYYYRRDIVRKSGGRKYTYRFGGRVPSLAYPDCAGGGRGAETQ
# In short: as §1
# [17] = target: CRX (Homo sapiens, UniProt O43186 1-299); details: protein: recombinant; tags: N-terminal GST; dsDNA, one strand shown
# Chain of CRX (O43186 whole entry): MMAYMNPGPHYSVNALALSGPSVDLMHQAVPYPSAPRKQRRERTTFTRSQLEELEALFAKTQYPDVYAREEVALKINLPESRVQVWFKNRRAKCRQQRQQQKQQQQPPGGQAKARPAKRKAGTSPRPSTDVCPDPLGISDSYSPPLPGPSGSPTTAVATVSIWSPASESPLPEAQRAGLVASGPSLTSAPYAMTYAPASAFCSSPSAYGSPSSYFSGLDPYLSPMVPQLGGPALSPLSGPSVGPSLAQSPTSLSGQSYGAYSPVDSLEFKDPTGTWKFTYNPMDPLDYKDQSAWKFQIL
# In short: as §1
# [18] = target: ETV1 (Homo sapiens, UniProt P50549 1-477); details: protein: recombinant; tags: N-terminal GST; dsDNA, one strand shown
# Chain of ETV1 (P50549 whole entry): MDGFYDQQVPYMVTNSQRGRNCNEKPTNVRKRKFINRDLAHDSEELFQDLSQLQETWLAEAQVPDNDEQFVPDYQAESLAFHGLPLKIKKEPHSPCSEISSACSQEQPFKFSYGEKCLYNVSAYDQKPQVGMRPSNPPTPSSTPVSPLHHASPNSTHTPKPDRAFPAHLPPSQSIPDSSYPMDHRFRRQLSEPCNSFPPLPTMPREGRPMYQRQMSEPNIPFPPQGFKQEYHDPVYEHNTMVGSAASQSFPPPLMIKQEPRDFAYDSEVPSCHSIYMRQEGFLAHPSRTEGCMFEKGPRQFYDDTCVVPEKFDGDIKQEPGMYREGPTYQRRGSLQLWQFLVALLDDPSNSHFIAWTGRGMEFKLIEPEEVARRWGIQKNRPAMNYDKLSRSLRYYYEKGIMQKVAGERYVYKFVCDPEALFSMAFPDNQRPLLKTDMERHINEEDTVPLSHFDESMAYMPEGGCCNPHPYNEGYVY
# In short: as §1
sequence,measurement,setting,value
TTACGA,binding signal,[1],"1.21 fold enrichment (6-mer frequency, TF over GST control)"
same,binding signal,[2],"1.14 fold enrichment (6-mer frequency, TF over GST control)"
same,binding signal,[3],"1.18 fold enrichment (6-mer frequency, TF over GST control)"
same,binding signal,[4],"1.06 fold enrichment (6-mer frequency, TF over GST control)"
same,binding signal,[5],"1.14 fold enrichment (6-mer frequency, TF over GST control)"
same,binding signal,[6],"1.07 fold enrichment (6-mer frequency, TF over GST control)"
same,binding signal,[7],"1.09 fold enrichment (6-mer frequency, TF over GST control)"
same,binding signal,[8],"1.07 fold enrichment (6-mer frequency, TF over GST control)"
same,binding signal,[9],"1.09 fold enrichment (6-mer frequency, TF over GST control)"
same,binding signal,[10],"1.11 fold enrichment (6-mer frequency, TF over GST control)"
same,binding signal,[11],"1.07 fold enrichment (6-mer frequency, TF over GST control)"
same,binding signal,[12],"1.46 fold enrichment (6-mer frequency, TF over GST control)"
same,binding signal,[13],"1.02 fold enrichment (6-mer frequency, TF over GST control)"
same,binding signal,[14],"1.16 fold enrichment (6-mer frequency, TF over GST control)"
same,binding signal,[15],"1.16 fold enrichment (6-mer frequency, TF over GST control)"
same,binding signal,[16],"1.17 fold enrichment (6-mer frequency, TF over GST control)"
same,binding signal,[17],"1.89 fold enrichment (6-mer frequency, TF over GST control)"
same,binding signal,[18],"1.16 fold enrichment (6-mer frequency, TF over GST control)"

# Reference: PMC7862700, “An all-to-all approach to the identification of sequence-specific readers for epigenetic DNA modifications on cytosine”
